Measurements as given in PubChem BioAssay (Tox21).
A number with no mark means an inactive call. Records with an inconclusive call do not appear. A call without a number means that no potency is given here. Active and inactive are the calls of the source. Unless noted, calls follow the shape of the dose curve; as a rule, active = well fitted curve in the direction sought with a large enough effect in the repeat runs; inconclusive = weak or mixed curves; inactive = no such curve, though single readings can be large; an effect the other way counts as inactive or inconclusive.

Assays:
[1] = qHTS RealTime-Glo MT Cell Viability Assay in HepG2 cells - 16 hour (AID 1224885); also: nearly all actives have a fitted effect of over 50% in size
In short: (§1)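 Cells + NanoLuc/prosubstrate dispensed (600 cells/well) → 5 h at 37 C/5% CO2 → compounds in DMSO transferred → 40 h incubation at 37 C, luminescence read at 0, 8, 16, 24, 32, 40 h.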

[2] = qHTS RealTime-Glo MT Cell Viability Assay in HEK293 cells - 24 hour (AID 1224886); also: nearly all actives have a fitted effect of over 50% in size; also: potency is read from the fitted curve at half-maximal effect
In short: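 Tox21 10K qHTS, HEK293, 600 cells/well, RealTime-Glo reagent co-dispensed with cells; 5 h preincubation, compound by pintool, 37 C, luminescence at 0–40 h.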

[3] = qHTS RealTime-Glo MT Cell Viability Assay in HEK293 cells - 8 hour (AID 1224887); also: nearly all actives have a fitted effect of over 50% in size; also: potency is read from the fitted curve at half-maximal effect
In short: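 600 cells/well were plated with the nonlytic NanoLuc/prosubstrate reagent, pre-incubated 5 h, then given 23 nL of compound in DMSO. Incubation at 37 C for 40 h, with luminescence from viable-cell-reduced substrate read repeatedly from 0 h.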

[4] = A CellTox Green Cytotoxicity Assay to monitor cytotoxicity in HEK293 cells - 16 hour (AID 1224888); also: nearly all actives have a fitted effect of over 35% in size
In short: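 HEK293 cells, 600/well, were preincubated 5 hours and then exposed to compounds at 37 C for up to 40 hours. A cell-impermeant cyanine dye staining dead-cell DNA was read by fluorescence at 0, 8, 16, 24, 32 and 40 h time points.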

[5] = qHTS RealTime-Glo MT Cell Viability Assay in HepG2 cells - 0 hour (AID 1224889); also: nearly all actives have a fitted effect of over 50% in size
In short: as §1

[6] = A CellTox Green Cytotoxicity Assay to monitor cytotoxicity in HepG2 cells - 8 hour (AID 1224890); also: nearly all actives have a fitted effect of over 45% in size
In short: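 HepG2 cells, 600/well, preincubated 5 h with CellTox Green dye, then exposed to Tox21 compounds in DMSO at 37 C for up to 40 h. Dead-cell DNA fluorescence read at the indicated time point.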

[7] = qHTS assay to identify small molecule antagonists of the estrogen receptor alpha (ER-alpha) signaling pathway using the BG1 cell line in the presence of 0.1 nM 17-beta-estradiol - cell viability counter screen (AID 1259241); also: nearly all actives have a fitted effect of over 40% in size
In short: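 Viability in VM7Luc4E2 cells after 22 hr compound exposure under 0.1 nM 17beta-estradiol stimulation, by CellTiter-Fluor.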

[8] = qHTS assay to identify small molecule antagonists of the androgen receptor (AR) signaling pathway using the MDA cell line in the presence of 0.5 nM R1881 - cell viability counter screen (AID 1259242); also: nearly all actives have a fitted effect of over 45% in size
In short: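 MDA-kb2 cells (MMTV-luciferase, AR/GR responsive) were treated with compounds plus 0.5 nM R1881 (final) for 16 hr at 37C, 0% CO2. Viability was then read in the same wells as live-cell protease fluorescence (CellTiter-Fluor, 30 min).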

[9] = qHTS assay to identify small molecule HDAC inhibitors (AID 1259364); also: nearly all actives have a fitted effect of over 45% in size; also: potency is read from the fitted curve at half-maximal effect
In short: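 Wild-type HCT-116 cells, plated overnight at 37 C, exposed to compounds 2 hr at 37 C; luminogenic HDAC-Glo substrate then added 30 min at room temperature. Luminescence reports relative endogenous class I/II HDAC activity.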

[10] = qHTS assay to identify small molecule HDAC inhibitors - cell viability counter screen (AID 1259365)
In short: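 Cytotoxicity was gauged in wild-type HCT-116 cells after a brief 2hr treatment with DMSO-dissolved compounds at 37C and 5% CO2, using CellTiter-Glo luminescence developed for 30min at room temperature.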

[11] = qHTS assay to identify small molecule agonists of the sonic hedgehog signaling (Shh) pathway - cell viability counter screen (AID 1259366); also: nearly all actives have a fitted effect of over 50% in size
In short: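 Stable Gli1-Luc NIH/3T3 clone, 2,000 cells/well. Compound exposure 24hr at 37C. Read-out: CellTiter-Fluor fluorescence.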

[12] = qHTS assay to identify small molecule antagonists of the sonic hedgehog signaling (Shh) pathway - cell viability counter screen (AID 1259367); also: nearly all actives have a fitted effect of over 55% in size
In short: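 NIH/3T3-derived Gli1-Luc reporter cells (2,000 per well) rested 4 hr at 37 C, then received DMSO compounds plus conditioned medium. After 23 hr of treatment, CellTiter-Fluor was added for 1 hr at 37C and fluorescence read.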

[13] = qHTS assay to identify small molecule agonists of the sonic hedgehog signaling (Shh) pathway (AID 1259368; calls by dose curve;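 also: NIH/3T3-derived 3T3Gli1-Luc cells carrying a stable Gli1-driven firefly luciferase reporter; series mostly up to about 92 µM; nearly all actives have a fitted effect of over 15% in size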)
In short: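 NIH/3T3-derived 3T3Gli1-Luc cells with stably integrated Gli1-driven firefly luciferase, 2,000 cells/well, compounds added after 4 hr. Incubated 24 hr at 37C, 5% CO2; luminescence read after 30 min with luciferase reagent at room temperature.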

[14] = qHTS assay to identify small molecule antagonists of the sonic hedgehog signaling (Shh) pathway (AID 1259369; calls by dose curve; also: nearly all actives have a fitted effect of over 45% in size)
In short: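 NIH/3T3-derived Gli1-Luc reporter cells plated 4 h, dosed with compound, then stimulated with conditioned medium for 24 h at 37 C. Firefly luciferase luminescence read after 30 min with detection reagent at room temperature.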

[15] = target: Estrogen receptor beta (Homo sapiens) (UniProt Q92731); test: qHTS assay to identify small molecule agonists of the estrogen receptor beta (ER-beta) signaling pathway (AID 1259377; active = well fitted activation curve with a large enough effect in the signal ratio in the repeat runs, not every such curve was filed as active; the % refers to the signal ratio)
Estrogen receptor beta (Homo sapiens), sequence (Q92731 whole entry, looked up): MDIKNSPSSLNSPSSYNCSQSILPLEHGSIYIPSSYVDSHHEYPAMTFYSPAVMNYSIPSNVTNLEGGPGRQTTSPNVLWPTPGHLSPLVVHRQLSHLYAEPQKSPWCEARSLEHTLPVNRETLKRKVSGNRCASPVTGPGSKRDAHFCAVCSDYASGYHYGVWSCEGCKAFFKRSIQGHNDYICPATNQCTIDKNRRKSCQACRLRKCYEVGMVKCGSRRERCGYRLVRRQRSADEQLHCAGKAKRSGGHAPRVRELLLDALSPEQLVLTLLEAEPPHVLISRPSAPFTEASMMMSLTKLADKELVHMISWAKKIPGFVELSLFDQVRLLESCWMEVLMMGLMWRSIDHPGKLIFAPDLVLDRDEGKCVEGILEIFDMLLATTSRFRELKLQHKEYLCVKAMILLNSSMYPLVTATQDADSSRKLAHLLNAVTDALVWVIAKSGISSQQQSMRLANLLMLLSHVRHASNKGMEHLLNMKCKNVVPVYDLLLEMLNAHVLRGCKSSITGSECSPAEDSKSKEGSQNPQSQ
In short: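 Measured by fluorescence intensity from a B/G FRET beta-lactamase substrate (2 h, room temperature) in ER-beta-UAS-bla HEK293T cells treated with DMSO-dissolved compounds for 16 hr at 37C and 5% CO2.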

[16] = qHTS assay to identify small molecule agonists of the androgen receptor (AR) signaling pathway in the presence of an antagonist - cell viability counter screen (AID 1259379);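 also: MDA-kb2 human breast cancer cells carrying an MMTV luciferase reporter; series mostly up to about 92 µM; nearly all actives have a fitted effect of over 25% in size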
In short: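 MDA-kb2 cells (MMTV-luciferase, AR/GR), 3,000/well, 5 h attachment, then 3.0 µM nilutamide (final) and compounds at 15 concentrations. Viability by CellTiter-Fluor fluorescence after 16 h at 37 °C, 0% CO2, in the reporter wells.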

[17] = target: Estrogen receptor (Homo sapiens) (UniProt P03372); test: qHTS assay to identify small molecule antagonists of the estrogen receptor alpha (ER-alpha) signaling pathway using the BG1 cell line in the presence of 0.1 nM 17-beta-estradiol (AID 1259244); also: nearly all actives have a fitted effect of over 50% in size
Estrogen receptor (Homo sapiens), sequence (P03372 whole entry, looked up): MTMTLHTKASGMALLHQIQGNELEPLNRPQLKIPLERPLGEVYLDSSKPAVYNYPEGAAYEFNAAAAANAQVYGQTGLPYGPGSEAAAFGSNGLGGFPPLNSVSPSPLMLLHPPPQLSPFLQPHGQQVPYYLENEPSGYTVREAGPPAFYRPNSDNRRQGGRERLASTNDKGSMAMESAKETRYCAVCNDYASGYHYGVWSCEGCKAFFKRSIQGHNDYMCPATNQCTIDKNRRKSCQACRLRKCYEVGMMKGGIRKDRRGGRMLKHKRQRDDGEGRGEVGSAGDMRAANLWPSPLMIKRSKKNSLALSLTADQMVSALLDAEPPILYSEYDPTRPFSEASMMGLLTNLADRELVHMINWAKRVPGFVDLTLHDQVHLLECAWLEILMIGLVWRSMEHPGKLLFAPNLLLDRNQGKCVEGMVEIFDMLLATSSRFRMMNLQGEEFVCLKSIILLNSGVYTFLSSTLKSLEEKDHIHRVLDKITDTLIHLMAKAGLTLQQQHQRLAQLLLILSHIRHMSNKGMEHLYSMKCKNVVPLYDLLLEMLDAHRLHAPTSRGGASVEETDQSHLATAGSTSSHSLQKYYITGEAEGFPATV
In short: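 VM7Luc4E2 cells (endogenous full-length ER-alpha, 4×ERE-luciferase), kept 5 days in phenol red-free, charcoal-stripped FBS medium; 4,000 cells/well. Compounds added with 0.1 nM (final) 17beta-estradiol, 22 hr at 37C; luminescence read with ONE-Glo after 30 min.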

[18] = target: Estrogen receptor beta (Homo sapiens) (UniProt Q92731); test: qHTS assay to identify small molecule antagonists of the estrogen receptor beta (ER-beta) signaling pathway (AID 1259378; active = well fitted inhibition curve with a large enough effect in the signal ratio in the repeat runs, not every such curve was filed as active; the % refers to the signal ratio)
In short: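 ER-beta-UAS-bla HEK293T (GripTite) cells in 2% charcoal-stripped FBS medium were preincubated 6 hr at 37C, dosed with compound, then stimulated with 1 nM E2 (final) for 16 hr; beta-lactamase reporter read by B/G FRET fluorescence after 2 hr substrate loading.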

[19] = target: Androgen receptor (Homo sapiens) (UniProt P10275); test: qHTS assay to identify small molecule antagonists of the androgen receptor (AR) signaling pathway using the MDA cell line in the presence of 0.5 nM R1881 (AID 1259243); also: nearly all actives have a fitted effect of over 50% in size
Androgen receptor (Homo sapiens), sequence (P10275 whole entry, looked up): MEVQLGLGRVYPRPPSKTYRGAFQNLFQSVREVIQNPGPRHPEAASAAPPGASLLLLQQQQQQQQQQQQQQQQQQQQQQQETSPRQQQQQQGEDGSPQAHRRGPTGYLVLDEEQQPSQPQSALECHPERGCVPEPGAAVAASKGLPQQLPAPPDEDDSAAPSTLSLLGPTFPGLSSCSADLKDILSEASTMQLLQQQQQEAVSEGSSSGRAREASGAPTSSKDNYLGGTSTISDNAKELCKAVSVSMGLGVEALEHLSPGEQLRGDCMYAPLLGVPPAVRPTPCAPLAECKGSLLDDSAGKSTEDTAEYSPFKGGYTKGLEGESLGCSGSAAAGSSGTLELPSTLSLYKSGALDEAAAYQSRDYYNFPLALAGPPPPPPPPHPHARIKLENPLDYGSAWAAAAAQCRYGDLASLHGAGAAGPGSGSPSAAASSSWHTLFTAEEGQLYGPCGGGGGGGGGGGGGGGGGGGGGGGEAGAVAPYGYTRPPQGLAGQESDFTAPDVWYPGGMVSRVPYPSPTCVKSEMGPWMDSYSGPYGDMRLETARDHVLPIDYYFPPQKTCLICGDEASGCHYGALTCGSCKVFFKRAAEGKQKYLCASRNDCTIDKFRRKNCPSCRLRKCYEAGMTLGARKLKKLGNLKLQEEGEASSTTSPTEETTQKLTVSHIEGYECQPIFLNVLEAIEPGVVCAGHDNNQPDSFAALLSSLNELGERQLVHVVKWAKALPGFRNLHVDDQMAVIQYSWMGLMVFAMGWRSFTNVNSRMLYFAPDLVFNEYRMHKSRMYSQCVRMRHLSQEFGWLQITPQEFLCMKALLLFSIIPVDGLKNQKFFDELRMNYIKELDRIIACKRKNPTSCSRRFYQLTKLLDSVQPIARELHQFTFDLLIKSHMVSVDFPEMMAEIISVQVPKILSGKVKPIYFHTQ
In short: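 MDA-kb2 cells (MMTV-luciferase, responsive to AR and GR) at 3,000/well, rested 5 h at 37C, 0% CO2, then given compounds plus 0.5 nM R1881 (final) for 16 hr. Luciferase read with ONE-Glo after 30 min at room temperature.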

Structure (SMILES)	Potency [1]	Potency [2]	Potency [3]	Potency [4]	Potency [5]	Potency [6]	Potency [7]	Potency [8]	Potency [9]	Potency [10]	Potency [11]	Potency [12]	Potency [13]	Potency [14]	outcome [15]	Potency [16]	Potency [17]	Potency [18]	Potency [19]
C/C(=C\c1ccc(C(=O)O)cc1)c1ccc2c(c1)C(C)(C)CCC2(C)C	inactive	inactive	inactive	inactive	inactive	inactive	inactive	inactive	inactive	inactive	inactive	inactive	inactive	inactive	inactive	inactive	–	–	–
S=C1NC=NC2N=CNC12 (stereo unspecified)	inactive	21.9 µM (active)	inactive	inactive	inactive	inactive	inactive	inactive	inactive	inactive	inactive	inactive	inactive	inactive	–	–	–	–	–
Cn1ccnc1	inactive	inactive	inactive	inactive	inactive	inactive	inactive	inactive	–	inactive	inactive	inactive	inactive	inactive	inactive	inactive	inactive	inactive	–
O=C1CCC/C=C\CCCCCCCCCC1	inactive	inactive	inactive	inactive	inactive	inactive	–	inactive	inactive	inactive	inactive	–	inactive	–	–	–	–	inactive	–
Cc1ccc(C=O)cc1	inactive	inactive	inactive	inactive	inactive	inactive	–	inactive	inactive	inactive	inactive	inactive	inactive	inactive	inactive	–	inactive	inactive	–
NC(=O)c1ccccc1Cl	inactive	inactive	inactive	inactive	inactive	inactive	–	inactive	inactive	inactive	inactive	inactive	–	inactive	–	inactive	inactive	inactive	–
c1ccc(-c2nc3ccccc3[nH]2)cc1	inactive	21.9 µM (active)	21.9 µM (active)	inactive	inactive	inactive	inactive	inactive	2.43 µM (active)	inactive	inactive	inactive	inactive	–	inactive	inactive	inactive	inactive	–
CC(CC(C)(C)C)CC(C)(C)CC(C)(C)C (stereo unspecified)	inactive	inactive	inactive	inactive	inactive	inactive	–	inactive	–	inactive	inactive	inactive	–	inactive	–	inactive	–	inactive	inactive
